Measured values published in PubChem BioAssay (NCATS).
Inconclusive results are not listed. Activity calls are given as the source filed them. Unless noted, calls come from the whole dose curve; as a rule, active = well fitted curve in either direction with a large enough effect (not every such curve was filed as active); inconclusive = small, poorly fitted or top-dose-only effect, or another doubt; inactive = flat fitted curve, though single readings scatter.

Assays:
[1] = AP1 Signaling Pathway (AID 357);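 note: ME-180 reporter cells stimulated with EGF at its EC50 level; % is set by controls: 0 for no effect and ±100 for the full control effect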
Method in brief: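 In this screen, ME-180 cells in Opti-MEM with 0.5% dialyzed FBS received EC50 EGF and compound titrations for 5 h. AP-1 reporter beta-lactamase was detected via CCF4 ratio, giving AC50 for positive and negative modulators.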

[2] = molecular target: Cytochrome P450 1A2 (Homo sapiens) (UniProt P05177); test: p450-cyp1a2 (AID 410; calls by dose curve; note: potency is the fitted concentration of half-maximal effect;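 for activity change, negative = inhibition: -100% = full effect of reference inhibitor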)
Method in brief: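 Human CYP1A2 (20nM) demethylated Luciferin-ME at its Km (100uM) in 100mM KPO4. After 10 min compound preincubation, NADPH regeneration ran the reaction 60 min at room temperature. Luciferin was read by luminescence, normalized to 57 uM furafylline.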

[3] = NFAT Signaling Pathway (AID 444); settings: Jurkat NFAT-bla M1, carbachol, beta-lactamase ratio, 5 h; at 17.2 µM (top of the series) unless noted;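 note: carbachol stimulus at about its EC50 of 1 µM final; % is set by controls: 0 for no effect and ±100 for the full control effect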
Method in brief: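 Jurkat cells with NFAT-driven β-lactamase reporter and co-expressed M1 receptor, stimulated with carbachol (final 1 uM, ~EC50), compound titration, 5 h at 37 °C. CCF4 loaded 1 h at RT; 460/530 nm ratio gave %activity and AC50.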

[4] = Stat Signaling Pathway (AID 446);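 note: ME-180 cervical cancer cells given 40 pM IL-6 alongside compound; SIE-controlled beta-lactamase reporter measured as 460/530 nm FRET emission ratio; % is set by controls: 0 for no effect and ±100 for the full control effect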
Method in brief: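 ME-180 SIE-bla cells; overnight plating; cpd + IL-6 40 pM, 5 h, 37 C; LiveBLAzer 2.5 h RT; 460/530 nm emission ratio. Normalized to 300 pM IL-6 and 125 nM JAK inhibitor controls.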

[5] = molecular target: Mitogen-activated protein kinase 10 (Mus musculus) (UniProt Q61831); test: JNK3 AlphaScreen Assay (AID 530);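 note: kinase came from lysate of stimulated human HepG2 cells; signal reports phosphorylation of biotinylated GST-cJun 1-79 at Ser73 with 10 µM ATP; % is set by controls: 0 for no effect and ±100 for the full control effect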
Method in brief: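 qHTS format: compounds tested as titrations against IL-1beta/TNF-alpha-activated HepG2 lysate JNK3 with biotin-GST-cJun substrate and 10 uM ATP at room temperature. Loss of anti-phospho-cJun AlphaScreen signal indicates inhibition.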

[6] = qHTS Assay for Lipid Storage Modulators (AID 1519; calls by dose curve); settings: Drosophila S3 cells, BODIPY lipid droplet/cell ratio, laser cytometry, cells loaded with oleic acid; for activity change, negative = inhibition: at 25.7 µM (top of the series)
Method in brief: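 Cells seeded at 5,000 per well were treated with compounds over a concentration series and loaded with oleic acid (400 uM, as added). Lipid droplet fluorescence (488 nm excitation, 500-530 nm channel) was read by laser-scanning cytometry and normalized to 20 uM Triacsin C.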

[7] = molecular target: ATP-dependent 6-phosphofructokinase (Trypanosoma brucei brucei) (UniProt O15648); test: qHTS Assay to Find Inhibitors of T. brucei phosphofructokinase: hit validation (AID 492961; active = well fitted curve in the direction sought with a large enough effect; an effect the other way counts as inactive or inconclusive)
Method in brief: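 Compounds titrated; %activity normalized to 0x and 1x enzyme controls, curve-fitted. Readout: ADP-Glo luminescence after 45 min room-temperature reaction of 1.25 nM PFK, 0.1 mM ATP, 0.5 mM F6P, pH 8.0.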

[8] = molecular target: Luciferin 4-monooxygenase (Photinus pyralis) (UniProt P08659); test: Biochemical firefly luciferase enzyme assay for NPC (AID 624030; active = well fitted curve in the direction sought with a large enough effect; an effect the other way counts as inactive or inconclusive;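 note: purified P. pyralis luciferase at 10 nM with luciferin and ATP substrate; 0% = DMSO and -100% = full luciferase inhibition by PTC124 control; nearly all actives have a fitted effect of over 70% in size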)
Method in brief: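 Purified P. pyralis luciferase at 10 nM in 50 mM Tris Acetate (final), luminescence read within 5 minutes of enzyme addition to compounds. Activity normalised to PTC124 versus DMSO; concentration-response curves classed by r2, magnitude and activity.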

[9] = S16 Schwann cell PMP22 intronic element firefly luciferase assay (AID 624032; active = well fitted curve in the direction sought with a large enough effect; an effect the other way counts as inactive or inconclusive; note: nearly all actives have a fitted effect of over 30% in size; note: potency is the fitted concentration of half-maximal effect;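 for activity change, negative = inhibition: plate controls were DMSO for no effect and PTC124 positive control mean for full effect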)
Method in brief: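 Rat S16 Schwann cells stably carrying firefly luciferase driven by a PMP22 intronic element, in 10% FBS, treated 24 h at 37 C. ONE-Glo luminescence normalized to PTC124 control and DMSO (0%); curves classed by r2, magnitude and activity.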

CP250 = test: qHTS profiling for inhibitors of Plasmodium falciparum proliferation (AID 504749; active = well fitted curve in the direction sought with a large enough effect; an effect the other way counts as inactive or inconclusive;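 note: 0% = DMSO vehicle and full inhibition = artemisinin control; nearly all actives have a fitted effect of over 60% in size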); settings: P. falciparum in erythrocytes, SYBR Green DNA, 72 h; series mostly up to 12.8 µM
Method in brief: (§1)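 Readout was DNA-dye fluorescence from lysed cultures, ex 485/em 535 nm. Parasitized red cells had grown 72 h with compound; data scaled between 0.29 uM artemisinin and DMSO wells and corrected using vehicle-only plates.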

CP256 = test: as above; settings: P. falciparum in erythrocytes, SYBR Green DNA, 72 h; series mostly up to 12.8 µM
Method in brief: as §1

JCK = test: as above; settings: P. falciparum in erythrocytes, SYBR Green DNA, 72 h; series mostly up to 12.8 µM
Method in brief: as §1

[10] = molecular target: 3',5'-cyclic-AMP phosphodiesterase 4B (Homo sapiens) (UniProt Q07343); test: qHTS Assay for Inhibitors of PDE-IV (AID 607; active = well fitted activation curve with a large enough effect in the main read-out, with a control signal flat, not every such curve was filed as active; note: % of control where 0% means no effect)
Method in brief: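 ACTOne HEK293 cells carry a modified cAMP-gated CNG channel and express endogenous PDE4; plated 1000 cells/well, compounds up to 22.9 uM final. Membrane-potential dye fluorescence (ex 535/em 590) was read; parental cells received 10 uM forskolin + 100 uM RO 20-1724.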

[11] = molecular target: Ubiquitin carboxyl-terminal hydrolase 1 (Homo sapiens) (UniProt O94782); test: Inhibitors of USP1/UAF1: Pilot qHTS (AID 504865; active = well fitted curve in the direction sought with a large enough effect; an effect the other way counts as inactive or inconclusive;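 note: rhodamine fluorescence freed from ubiquitin-rhodamine substrate followed over time; top concentration of the series differs between compounds; % is set by controls: 0 for no effect and ±100 for the full control effect; nearly all actives have a fitted effect of over 35% in size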)
Method in brief: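 Kinetic fluorescence assay: 1nM USP1/UAF1, 15 min compound preincubation, then 150nM Ub-Rho; 480/540 nm.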

[12] = molecular target: Glucocorticoid receptor (Homo sapiens) (UniProt P04150); test: GR-EFC Redistribution (AID 451; calls by dose curve; note: potency is the fitted concentration of half-maximal effect); settings: CHO-K1 GR-EFC translocation, beta-gal luminescence, 2 h
Method in brief: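 CHO-K1 cells expressing nuclear EA and GR-ED fragments of b-gal; compounds titrated up to 46 uM final, 2 h at 37 C. GR nuclear translocation read as complemented b-gal luminescence after 1 h RT detection.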

[13] = qHTS profiling for inhibitors of Plasmodium falciparum proliferation (AID 504749);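 note: 0% = DMSO vehicle and full inhibition = artemisinin control; nearly all actives have a fitted effect of over 60% in size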; settings: P. falciparum in erythrocytes, SYBR Green DNA, 72 h, at 12.8 µM (top of the series)
Method in brief: as §1

CP191 = test: as above; settings: P. falciparum in erythrocytes, SYBR Green DNA, 72 h; series mostly up to 12.8 µM
Method in brief: as §1

CP217 = test: as above; settings: P. falciparum in erythrocytes, SYBR Green DNA, 72 h; series mostly up to 12.8 µM
Method in brief: as §1

FAB9 = test: as above; settings: P. falciparum in erythrocytes, SYBR Green DNA, 72 h; series mostly up to 12.8 µM
Method in brief: as §1

[14] = measured here: cell count channel max response
[15] = measured here: lipid channel max response

Chain of Glucocorticoid receptor (Homo sapiens) (P04150 whole entry, looked up, the tested form may be a part): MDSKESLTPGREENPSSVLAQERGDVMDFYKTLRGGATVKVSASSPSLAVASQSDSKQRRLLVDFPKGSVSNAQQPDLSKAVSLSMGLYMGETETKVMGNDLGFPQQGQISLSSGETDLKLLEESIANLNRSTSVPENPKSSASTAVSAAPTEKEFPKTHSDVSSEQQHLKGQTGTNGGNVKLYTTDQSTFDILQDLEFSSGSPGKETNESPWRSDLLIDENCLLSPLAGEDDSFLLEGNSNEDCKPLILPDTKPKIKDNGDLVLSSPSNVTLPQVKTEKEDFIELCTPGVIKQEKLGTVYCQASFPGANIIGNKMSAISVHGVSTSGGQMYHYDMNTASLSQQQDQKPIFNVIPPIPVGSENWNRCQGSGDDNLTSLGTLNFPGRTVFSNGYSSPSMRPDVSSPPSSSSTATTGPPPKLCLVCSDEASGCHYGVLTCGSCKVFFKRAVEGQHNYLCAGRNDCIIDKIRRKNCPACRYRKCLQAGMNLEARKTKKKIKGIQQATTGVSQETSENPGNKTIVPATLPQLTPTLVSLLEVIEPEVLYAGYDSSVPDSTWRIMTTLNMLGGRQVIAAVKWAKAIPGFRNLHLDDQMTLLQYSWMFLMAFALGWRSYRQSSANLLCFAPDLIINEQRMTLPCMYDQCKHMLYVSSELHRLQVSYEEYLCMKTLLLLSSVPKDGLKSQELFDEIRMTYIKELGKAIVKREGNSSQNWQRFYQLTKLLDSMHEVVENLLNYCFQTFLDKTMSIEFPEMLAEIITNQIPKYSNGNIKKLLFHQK
Chain of 3',5'-cyclic-AMP phosphodiesterase 4B (Homo sapiens) (Q07343 whole entry, looked up): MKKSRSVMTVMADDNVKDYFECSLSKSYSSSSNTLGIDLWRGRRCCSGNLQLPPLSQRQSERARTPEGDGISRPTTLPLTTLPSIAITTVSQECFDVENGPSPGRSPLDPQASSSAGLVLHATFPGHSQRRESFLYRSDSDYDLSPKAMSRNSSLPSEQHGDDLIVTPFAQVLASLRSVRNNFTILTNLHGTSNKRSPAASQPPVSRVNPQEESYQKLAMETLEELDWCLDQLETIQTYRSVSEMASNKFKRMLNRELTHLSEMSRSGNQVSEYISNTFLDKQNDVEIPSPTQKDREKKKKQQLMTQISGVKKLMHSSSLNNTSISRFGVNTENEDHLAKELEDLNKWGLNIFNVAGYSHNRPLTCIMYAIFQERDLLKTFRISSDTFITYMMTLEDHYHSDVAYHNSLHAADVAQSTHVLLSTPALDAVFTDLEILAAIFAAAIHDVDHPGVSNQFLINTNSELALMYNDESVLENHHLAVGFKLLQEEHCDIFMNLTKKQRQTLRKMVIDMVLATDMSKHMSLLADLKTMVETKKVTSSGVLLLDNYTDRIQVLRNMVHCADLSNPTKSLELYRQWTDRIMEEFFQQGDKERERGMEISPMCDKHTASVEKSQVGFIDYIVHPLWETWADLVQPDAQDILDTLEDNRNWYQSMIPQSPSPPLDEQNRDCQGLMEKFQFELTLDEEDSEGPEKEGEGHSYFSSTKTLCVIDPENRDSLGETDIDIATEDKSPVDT
Chain of Ubiquitin carboxyl-terminal hydrolase 1 (Homo sapiens) (O94782 whole entry, looked up): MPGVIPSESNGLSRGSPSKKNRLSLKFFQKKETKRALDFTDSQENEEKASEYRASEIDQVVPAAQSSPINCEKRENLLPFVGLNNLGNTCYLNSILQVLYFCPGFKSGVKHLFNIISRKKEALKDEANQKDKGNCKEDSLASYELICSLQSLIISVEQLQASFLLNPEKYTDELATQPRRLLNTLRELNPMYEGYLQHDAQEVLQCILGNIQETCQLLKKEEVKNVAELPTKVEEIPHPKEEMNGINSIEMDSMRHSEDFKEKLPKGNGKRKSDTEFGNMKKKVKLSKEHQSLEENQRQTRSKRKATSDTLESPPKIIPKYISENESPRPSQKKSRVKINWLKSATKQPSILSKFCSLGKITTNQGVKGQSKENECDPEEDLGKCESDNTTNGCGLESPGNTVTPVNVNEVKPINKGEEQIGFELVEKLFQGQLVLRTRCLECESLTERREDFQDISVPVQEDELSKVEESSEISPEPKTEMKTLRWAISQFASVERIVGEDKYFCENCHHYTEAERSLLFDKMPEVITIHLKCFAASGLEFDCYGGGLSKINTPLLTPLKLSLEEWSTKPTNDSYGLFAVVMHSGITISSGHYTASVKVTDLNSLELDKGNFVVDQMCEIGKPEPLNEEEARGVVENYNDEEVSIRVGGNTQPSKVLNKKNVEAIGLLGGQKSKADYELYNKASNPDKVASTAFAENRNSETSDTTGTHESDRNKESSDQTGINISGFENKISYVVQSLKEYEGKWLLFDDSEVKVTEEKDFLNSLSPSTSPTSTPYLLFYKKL
Chain of Cytochrome P450 1A2 (Homo sapiens) (P05177 whole entry, looked up): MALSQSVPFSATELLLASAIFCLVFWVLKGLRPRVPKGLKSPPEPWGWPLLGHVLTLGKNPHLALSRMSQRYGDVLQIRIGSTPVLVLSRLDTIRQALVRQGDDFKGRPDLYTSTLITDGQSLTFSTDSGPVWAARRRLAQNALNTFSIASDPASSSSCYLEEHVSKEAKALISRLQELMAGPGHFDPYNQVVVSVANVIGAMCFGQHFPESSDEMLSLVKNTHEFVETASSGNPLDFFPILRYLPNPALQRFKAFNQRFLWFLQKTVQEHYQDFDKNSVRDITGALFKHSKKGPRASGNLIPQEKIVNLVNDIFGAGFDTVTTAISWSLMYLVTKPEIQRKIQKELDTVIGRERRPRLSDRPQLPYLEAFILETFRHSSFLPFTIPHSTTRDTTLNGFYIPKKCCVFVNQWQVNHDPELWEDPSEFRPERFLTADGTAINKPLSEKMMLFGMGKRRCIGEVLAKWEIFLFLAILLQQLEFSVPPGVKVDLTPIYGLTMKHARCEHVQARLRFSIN
Chain of ATP-dependent 6-phosphofructokinase (Trypanosoma brucei brucei) (O15648 whole entry, looked up): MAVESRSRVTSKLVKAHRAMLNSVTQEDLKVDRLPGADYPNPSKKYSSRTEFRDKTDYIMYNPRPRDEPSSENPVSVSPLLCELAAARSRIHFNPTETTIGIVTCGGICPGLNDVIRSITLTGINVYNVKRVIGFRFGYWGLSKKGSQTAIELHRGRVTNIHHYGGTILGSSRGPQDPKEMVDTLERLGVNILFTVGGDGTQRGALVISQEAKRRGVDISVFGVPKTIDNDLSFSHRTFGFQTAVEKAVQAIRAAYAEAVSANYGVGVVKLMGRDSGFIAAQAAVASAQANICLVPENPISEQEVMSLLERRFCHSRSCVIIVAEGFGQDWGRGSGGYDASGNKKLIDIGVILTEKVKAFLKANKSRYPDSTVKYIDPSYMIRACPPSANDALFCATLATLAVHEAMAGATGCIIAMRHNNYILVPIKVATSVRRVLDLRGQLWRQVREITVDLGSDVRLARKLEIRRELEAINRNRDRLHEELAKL
Chain of Luciferin 4-monooxygenase (Photinus pyralis) (P08659 whole entry, looked up): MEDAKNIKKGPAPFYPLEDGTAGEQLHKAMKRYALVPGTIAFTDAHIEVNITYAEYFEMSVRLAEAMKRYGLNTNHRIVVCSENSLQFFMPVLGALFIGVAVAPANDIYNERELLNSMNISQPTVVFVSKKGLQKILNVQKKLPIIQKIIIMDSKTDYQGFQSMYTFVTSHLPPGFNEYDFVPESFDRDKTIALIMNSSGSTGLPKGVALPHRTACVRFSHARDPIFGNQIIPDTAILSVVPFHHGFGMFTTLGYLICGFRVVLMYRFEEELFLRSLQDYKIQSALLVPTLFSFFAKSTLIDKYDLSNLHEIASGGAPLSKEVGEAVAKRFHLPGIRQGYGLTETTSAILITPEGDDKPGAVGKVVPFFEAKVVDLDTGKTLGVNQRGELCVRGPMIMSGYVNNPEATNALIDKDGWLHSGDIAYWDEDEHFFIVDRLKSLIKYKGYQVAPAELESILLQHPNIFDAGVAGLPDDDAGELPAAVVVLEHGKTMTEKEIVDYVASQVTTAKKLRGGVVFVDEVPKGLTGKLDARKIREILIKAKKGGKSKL

CCC(=O)O[C@@]1(C(=O)SCF)[C@@H](C)C[C@H]2[C@@H]3C[C@@H](F)C4=CC(=O)C=C[C@@]4(C)[C@]3(F)[C@@H](O)C[C@]21C
-7.35%: max response [6, 14]
inactive: outcome [1] | Potency [2] | activity change, negative = inhibition [3] -22.7% | outcome [4] | Potency [5] | activity change, negative = inhibition [6] 1.23% | outcome [7] | Potency [8] | Potency [9] | Potency (CP250) | Potency (CP256) | Potency (JCK)
-5.95%: max response [6, 15]

C[C@@]12C=CC(=O)C=C1CC[C@@H]1[C@@H]2[C@H](O)C[C@]2(C)[C@@H]1CC[C@]2(O)C(=O)CO
2.46%: max response [6, 14]
inactive: outcome [1] | Potency [2] | activity change, negative = inhibition [3] -7.95% | outcome [4] | outcome [10] | activity change, negative = inhibition [6] -5.21% | Potency [11]
-3.94%: max response [6, 15]

C[C@@H]1CCc2cc(F)cc3c(=O)c(C(=O)O)cn1c23
inactive: outcome [1] | activity change, negative = inhibition [3] 7.91% | outcome [4] | Potency [12] > 20.6 µM | outcome [10] | activity change, negative = inhibition [6] -0.0799% | Potency [11]
-1.83%: max response [6, 15]
-3%: max response [6, 14]
active: Potency [2] 12.6 µM

CC(=O)CC(=O)[C@@]1(O)CC[C@@H]2[C@@H]3C=C(C)C4=CC(=O)CC[C@@H]4[C@H]3CC[C@]21C
inactive: outcome [1] | Potency [2] | activity change, negative = inhibition [3] -13.4% | outcome [4] | Potency [12] > 20.6 µM | Potency [5] | activity change, negative = inhibition [6] -4.61%
-21%: max response [6, 15]
-16.2%: max response [6, 14]

CC(=O)OCC(=O)[C@@]1(O)CC[C@@H]2[C@H]3CCC4=CC(=O)CC[C@]4(C)[C@]3(F)[C@@H](O)C[C@@]21C
9.02%: max response [6, 15]
9.04%: max response [6, 14]
inactive: outcome [1] | Potency [2] | activity change, negative = inhibition [3] -9.54% | outcome [4] | Potency [5] | outcome [10] | activity change, negative = inhibition [6] 0.165% | Potency [11]

CC(C)CC(=O)N[C@H](C(=O)N[C@H](C(=O)N[C@@H](CC(C)C)[C@H](O)CC(=O)N[C@@H](C)C(=O)N[C@@H](CC(C)C)[C@H](O)CC(=O)O)C(C)C)C(C)C
8.75%: max response [6, 15]
20.1%: max response [6, 14]
inactive: outcome [1] | Potency [2] | activity change, negative = inhibition [3] -1.98% | outcome [4] | Potency [5] | outcome [10] | activity change, negative = inhibition [6] 1.03% | Potency [11]

COc1ccc2nccc(C(=O)O)c2c1
-9.32%: max response [6, 15]
-10.5%: max response [6, 14]
inactive: outcome [1] | Potency [2] | activity change, negative = inhibition [3] -15.8% | outcome [4] | Potency [12] > 20.6 µM | Potency [5] | outcome [10] | activity change, negative = inhibition [6] 2.98%

C[C@@H]1C[C@@H]2[C@H]3CCC4=CC(=O)C=C[C@]4(C)[C@]3(F)[C@@H](O)C[C@]2(C)[C@@]1(O)C(=O)CO
inactive: outcome [1] | Potency [2] | activity change, negative = inhibition [3] -9.85% | outcome [4] | outcome [10] | activity change, negative = inhibition [6] -3.53% | Potency [11]
-8.18%: max response [6, 15]
2.12%: max response [6, 14]

C=N[C@H](C(=O)N[C@@H]1C(=O)N2[C@@H]1SC(C)(C)[C@@H]2C(=O)O)c1ccccc1
inactive: outcome [1] | Potency [2] | activity change, negative = inhibition [3] -0.342% | outcome [4] | Potency [5] | activity change, negative = inhibition [6] -2.09% | Potency [11]
-2.49%: max response [6, 14]
-4.08%: max response [6, 15]

C[C@@H]1Cc2ccccc2N1NC(=O)c1ccc(Cl)c(S(N)=O)c1 (stereo not given in full)
inactive: outcome [1] | Potency [2] | activity change, negative = inhibition [3] 6.1% | outcome [4] | Potency [5] | outcome [10] | activity change, negative = inhibition [6] -0.666% | outcome [7] | Potency [11] | Potency [8] | activity, negative = inhibition ([13]; parasite line A) 15.9% | activity, negative = inhibition ([13]; parasite line B) 17.7% | Potency (CP191) | Potency (CP217) | Potency (CP250) | Potency (CP256) | Potency (FAB9) | Potency (JCK)
active: Potency [9] 3.46 µM
8.03%: max response [6, 14]
7.13%: max response [6, 15]

NS(=O)(=O)c1cc2c(cc1C(F)(F)F)N[C@H](Cc1ccccc1)NS2(=O)=O
active: Potency [2] 15.8 µM
-8.69%: max response [6, 14]
-8.81%: max response [6, 15]
inactive: outcome [1] | activity change, negative = inhibition [3] 17.7% | outcome [4] | Potency [5] | outcome [10] | activity change, negative = inhibition [6] 1.42% | outcome [7] | Potency [8] | Potency [9] | activity, negative = inhibition ([13]; parasite line A) -1.91% | Potency (CP191) | Potency (CP217) | Potency (CP250) | Potency (CP256) | Potency (FAB9) | Potency (JCK)

CCN1CCN(C(=O)N[C@H](C(=O)N[C@@H]2C(=O)N3[C@@H]2SC(C)(C)[C@@H]3C(=O)O)c2ccccc2)C(=O)C1=O
-7.68%: max response [6, 15]
inactive: outcome [1] | Potency [2] | activity change, negative = inhibition [3] -2.87% | outcome [4] | Potency [5] | outcome [10] | activity change, negative = inhibition [6] 0.264% | Potency [11]
-7.94%: max response [6, 14]
